In PubChem BioAssay (NCI) one finds growth data, which are given here for seven molecules.

Some test systems named below: DU-145 prostate; K-562 leukemia; MALME-3M melanoma; MDA-MB-231 breast; RXF 393 renal; SF-268 CNS; SF-295 CNS; SF-539 CNS; UACC-257 melanoma; M14 melanoma; HCT-15 colon; HT29 colon; SNB-75 CNS; SNB-19 CNS; U251 CNS; PC-3 prostate; SK-MEL-5 melanoma; UACC-62 melanoma; SK-MEL-28 melanoma; LOX IMVI melanoma.
What all share (experiment): NCI-60 one-dose screen, 48 h (100 = growth as untreated, 0 = no growth, -100 = all killed)
Common to all, as to settings: 10 µM unless noted

SMILES strings stand for the structures. About 83,000 compounds went through this panel and 20% of them were active in at least one assay; those are over-represented in the sample as a whole.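 The test compound was applied at a single concentration to cells in 96-well plates for 48 hours, and percent growth was recorded.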 Unmarked numbers belong to inactive results. Active and inactive are the calls of the source. Rule for the calls: active = growth percent below 10; inactive = the rest.

Consider `COc1ccc(/C=C/C=C\C(=O)c2ccc(-n3ccnc3)cc2)cc1`, for which the growth in the assay with DU-145 prostate is 98%; in the assay with K-562 leukemia, 66.2%; with MALME-3M melanoma, 92.8%; with MDA-MB-231 breast, 94%; with RXF 393 renal, 92.7%; in the assay with SF-268 CNS, 96.2%. The growth in the assay with SF-295 CNS is 99.7%; with SF-539 CNS, 97.9%; in the assay on UACC-257 melanoma it was 93.1%; in the assay with M14 melanoma, 21.3%; in the assay with HCT-15 colon it was 91.3%; in the assay with HT29 colon, 93.4%. Also, the growth in the assay on SNB-75 CNS was 90.8%; in the assay on SNB-19 CNS, 87.6%; in the assay with U251 CNS, 83.3%; with PC-3 prostate it was 88.8%; in the assay on SK-MEL-5 melanoma, 88.6%; in the assay with UACC-62 melanoma, 79.1%. Besides, the growth in the assay with SK-MEL-28 melanoma was 104%.

`Cc1cnc(N)nc1OCCNC(=O)c1cccc(-c2ccc(S(=O)(=O)Nc3ccc4c(c3)N(C(=O)C3CC3)CCC4)cc2)c1`: the growth in the assay with DU-145 prostate was 90.2%; in the assay with K-562 leukemia, 58.8%; with MALME-3M melanoma, 120%; in the assay on MDA-MB-231 breast it was 89.5%; with RXF 393 renal, 88.3%; in the assay on SF-268 CNS, 74.5%. Besides, the growth in the assay on SF-295 CNS is 77.9%; in the assay on SF-539 CNS it was 92%; in the assay with UACC-257 melanoma, 84.1%; with M14 melanoma, 80.1%; with HCT-15 colon, 96.4%; in the assay on HT29 colon it was 80.5%. Further, the growth was 57.3% with SNB-75 CNS; 75.5% with SNB-19 CNS; 88.4% with U251 CNS; 53.5% with PC-3 prostate; 23.8% in the assay with SK-MEL-5 melanoma; 48.1% in the assay with UACC-62 melanoma. In addition, the values for the growth in the assay with LOX IMVI melanoma and in the assay with SK-MEL-28 melanoma were 88.5% and 88.6%, respectively.

In the case of `Cc1ccc(NC(=O)N[C@@H](Cc2cc(F)cc(F)c2)C(=O)N[C@@H]2C(=O)N3CCC[C@H]3C(=O)N3CCCC[C@H]3C(=O)N[C@@H](C)C(=O)N3C[C@H](C)C[C@H]3C(=O)O[C@H]2C)cc1`, the growth with DU-145 prostate is 28.8%; with K-562 leukemia, 14.3%; with MALME-3M melanoma it was 35%; in the assay on MDA-MB-231 breast it was 4.01% (active); with RXF 393 renal it was 28.8%; in the assay with SF-268 CNS, 28.8%. Further, the growth with SF-295 CNS was 18.5%; in the assay on SF-539 CNS it was 48.6%; in the assay on UACC-257 melanoma, 18%; in the assay on M14 melanoma, 34%; in the assay on HCT-15 colon it was 14.7%; in the assay with HT29 colon it was 30.3%. Moreover, the growth is 10.7% in the assay on SNB-75 CNS; 22% in the assay with SNB-19 CNS; 29.8% with U251 CNS; 16.1% in the assay with PC-3 prostate; 10.8% in the assay with SK-MEL-5 melanoma; 25.8% in the assay on UACC-62 melanoma. The growth in the assay on SK-MEL-28 melanoma was 39.4%.

For `O=C1NC(=O)C(Cc2ccc(OCc3ccc(-c4cc(F)c(F)c(F)c4)cc3)cc2)S1` (centres undefined), the growth was 95.1% in the assay on DU-145 prostate; 65% with K-562 leukemia; 93% in the assay on MALME-3M melanoma; 76.7% in the assay with MDA-MB-231 breast; 102% in the assay on RXF 393 renal; 78.5% with SF-268 CNS. The growth with SF-295 CNS is 85.7%; in the assay with SF-539 CNS, 85%; with UACC-257 melanoma it was 90.7%; in the assay with M14 melanoma, 94.8%; in the assay with HCT-15 colon, 88.2%; in the assay on HT29 colon, 107%. In addition, the growth in the assay on SNB-75 CNS is 83.2%; in the assay on SNB-19 CNS it was 93.5%; in the assay on U251 CNS, 86.1%; in the assay with PC-3 prostate it was 71.4%; in the assay on SK-MEL-5 melanoma, 76.5%; in the assay on UACC-62 melanoma it was 56.2%. For the same molecule, the growth in the assay with SK-MEL-28 melanoma was 102%.

For the molecule `CC[C@@H]1NC(=O)[C@@H]2CCCCN2C(=O)[C@@H]2CCCN2C(=O)[C@@H](NC(=O)[C@H](Cc2cc(F)cc(F)c2)NC(=O)Nc2ccc(C3CC3)cc2F)[C@H](C)OC(=O)[C@@H]2C[C@@H](C)CN2C1=O`, the growth in the assay with DU-145 prostate is 20%; in the assay with K-562 leukemia, 10.4%; in the assay with MALME-3M melanoma, 16.9%; with MDA-MB-231 breast, -31.2% (active); in the assay with RXF 393 renal, -4.47% (active); in the assay on SF-268 CNS, 22%. Moreover, the growth in the assay on SF-295 CNS was -10.1% (active); in the assay on SF-539 CNS, 24.1%; in the assay with UACC-257 melanoma it was 10.7%; with M14 melanoma, 16.8%; in the assay with HCT-15 colon, 4.6% (active); with HT29 colon, 4.98% (active). The growth was 10.4% with SNB-75 CNS; 15.7% in the assay on SNB-19 CNS; 24.5% in the assay on U251 CNS; 12.5% with PC-3 prostate; -45% (active) with SK-MEL-5 melanoma; 7.28% (active) with UACC-62 melanoma. The growth with SK-MEL-28 melanoma is 13.5%.

Take `CC1(C)C(=NO)C(C)(C)C1=NO`: the growth in the assay on DU-145 prostate is 114%; in the assay with K-562 leukemia it was 98.8%; in the assay with MALME-3M melanoma, 116%; in the assay on MDA-MB-231 breast, 123%; in the assay with RXF 393 renal it was 112%; in the assay on SF-268 CNS, 103%. Moreover, the growth in the assay on SF-295 CNS is 108%; with SF-539 CNS it was 117%; in the assay on UACC-257 melanoma, 95.4%; in the assay on M14 melanoma, 99.5%; in the assay on HCT-15 colon, 102%; in the assay on HT29 colon, 105%. Besides, the growth in the assay with SNB-75 CNS is 96.5%; with SNB-19 CNS, 107%; in the assay with U251 CNS it was 113%; in the assay with PC-3 prostate, 90.7%; with SK-MEL-5 melanoma, 103%; with UACC-62 melanoma, 109%. Moreover, the growth with SK-MEL-28 melanoma was 113%.

Take `Nc1nc(Nc2ccccc2)c2ncn(Cc3cc4c(cc3Br)OCO4)c2n1`: the growth with DU-145 prostate was 18.2%; with K-562 leukemia, 10.2%; in the assay with MALME-3M melanoma, 74.7%; in the assay with MDA-MB-231 breast it was -5.1% (active); in the assay on RXF 393 renal it was 22.9%; with SF-268 CNS, 23.8%. Also, the growth was 14% in the assay on SF-295 CNS; 1.84% (active) in the assay with SF-539 CNS; 58.3% with UACC-257 melanoma; 15.7% with M14 melanoma; 6.74% (active) in the assay with HCT-15 colon; -34% (active) in the assay with HT29 colon. Moreover, the growth in the assay with SNB-75 CNS was 18.8%; in the assay with SNB-19 CNS, 17.3%; in the assay with U251 CNS it was 3.29% (active); with PC-3 prostate, 16.2%; in the assay with SK-MEL-5 melanoma, -6.17% (active); in the assay with UACC-62 melanoma, 33.6%. The growth in the assay with SK-MEL-28 melanoma was 52%.
